Gli-Sufu block – Gli-Sufu pathway antagonism | hit rate 0.74% among 340,000 | AID 588413 | inhibition, % at 5 µM | Sufu-KO-LIGHT fibroblasts, Gli luciferase reporter luminescence;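 active = inhibition above about 55%, limit read from the data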;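 note: 0% = DMSO-treated cells and 100% = wells with medium but no cells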
H9c2 TAG inh – reduces triacylglycerol accumulation in H9c2 cells; inhibition, % at 12.5 µM; hit rate 0.66% among 230,000; AID 651582; Nile Red lipid (TAG) fluorescence; cells loaded with 200 µM oleic acid;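 active = pattern-corrected inhibition of lipid staining of at least 50% with the nuclear-stain viability signal not falling by more than 50%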;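 note: 0% = DMSO wells and 100% = triacsin C control wells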
Shn3 3UTR inh – reduces Shn3 3'UTR luciferase signal in osteoblasts; Clone20 osteoblast Shn3 3'UTR firefly luciferase, 24 h; inhibition, % at 12.5 µM; hit rate 0.52% among 360,000;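 active = mean inhibition of at least 75% with every replicate also reaching 75%; inconclusive = mean inhibition at least 75% but some replicate below; inactive = mean inhibition below 75%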;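 note: 0% = median of neutral control wells and 100% = pilot-screen positive control compound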
aSyn 5UTR inh – 5' untranslated region of α-synuclein, MLPCN primary screen | inhibition, % (tested at 7.5 µM) | alpha-synuclein 5'UTR reporter, inhibitor activity | hit rate 0.82% among 300,000; in the data active = inhibition above about 60%; inconclusive = no clear call, values can overlap the other calls;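 note: H4 neuroglioblastoma cells stably carrying SNCA 5'UTR luciferase fusion; 0% = DMSO wells and 100% = positive control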
Jurkat NFkB inh – lowers PMA/ionomycin-induced NF-kB signal in Jurkat cells. inhibition, % at 4 µM. PMA/ionomycin-induced NF-kB luciferase reporter, luminescence. hit rate 0.53% among 330,000; in the data active = inhibition above about 50%
697 NFkB inh – inhibitors of the PMA/ionomycin-induced NF-kB reporter in 697 B cells | inhibition, % at 4 µM | hit rate 0.33% among 330,000 | 697 B-cell NF-kB luciferase reporter, 16 h; in the data active = inhibition above about 35%
Jurkat NFkB conf – inhibitors of the PMA/ionomycin-induced NF-kB reporter in Jurkat cells, retest; shares compounds with Jurkat NFkB inh; hit rate 27% among 2,700; Jurkat NF-kB luciferase, 16 h; inhibition, % at 4 µM; AID 435020;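 active = inhibition reaching about 45% at 4 µM in either replicate, limit read from the data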;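 note: plate controls were PMA/ionomycin stimulated DMSO wells for no effect and unstimulated DMSO wells for full effect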
Starred values were filed as active, the others as inactive; i = inactive; ? = inconclusive; · = not tested or not shown. Only some compounds are listed: those with a hit (about 2.3% of all), similar ones and a draw of the others.

SMILES | Gli-Sufu block | H9c2 TAG inh | Shn3 3UTR inh | aSyn 5UTR inh | Jurkat NFkB inh | 697 NFkB inh | Jurkat NFkB conf
COc1ccc(C2=NOC(C(=O)NCc3cccs3)C2)cc1OC (stereo not drawn) | -3 | · | · | 60 | 50* | -99 | 44
COc1ccc(C(=O)/C(=C\c2ccco2)N2C=CC=CC2=C(C#N)C#N)cc1 | 43 | -27 | 97* | 77* | 65* | -3 | 49*
COC(=O)c1ccc(C)c(NS(=O)(=O)c2ccc3c(c2)OCCO3)c1 | 49 | · | 11 | 94* | 58* | 3 | 52*
O=C(Nc1ccccn1)c1ccc2nc(-c3ccccc3)c(-c3ccccc3)nc2c1 | · | · | · | -10 | -9 | -19 | ·
COc1ccc(Nc2ncnc3scc(-c4ccc(OC)cc4)c23)cc1 | 5 | · | 16 | -42 | 52* | -46 | 22
CC(=NNC(=O)c1ccncc1)c1cc(Cl)ccc1Cl | 6 | -13 | 0 | · | · | · | ·
COc1ccc(-c2c(C)nc3c(-c4ccc(F)cc4)cnn3c2N)cc1 | -9 | · | -77 | -143 | -183 | -207 | -73
COc1ccc(C)cc1NCc1cccc(OC)c1OC | 4 | · | 2 | -8 | 0 | 19 | ·
CCOC(=O)Cc1csc2nc(-c3ccccc3)nn12 | 11 | · | -30 | -2 | -21 | -7 | ·
CC(C)C(NS(=O)(=O)c1ccc2c(c1)oc(=O)n2C)C(=O)N1CCN(c2ccccc2F)CC1 (stereo not drawn) | 12 | 2 | 12 | · | 6 | -26 | ·
CC1CCN(C(=O)CSc2n[nH]c(-c3cccs3)n2)CC1 | 2 | -2 | -4 | -11 | -10 | 15 | ·
Cc1cc(Nc2cccc([N+](=O)[O-])c2)c2ccccc2n1 | 33 | -15 | 34 | -1 | 21 | -24 | ·
CCOCCCNC(=S)NCCc1ccccc1 | -21 | · | -35 | -40 | -23 | -23 | ·
O=C(N/N=C/c1cccnc1)c1cc(-c2ccccc2)nc2ccccc12 | 4 | · | 11 | -19 | -9 | -1 | ·
C=C(C)COc1ccc(-c2[nH]ncc2-c2ccc(OC)c(OC)c2)c(O)c1 | 6 | 10 | 53 | -13 | 64* | -60 | 62*
O=C(/C=C/c1ccccc1)Nc1scc(-c2ccccc2)c1C(=O)O | -56 | 4 | -31 | -84 | · | · | ·
COc1ccc(S(=O)(=O)/N=C2\C=C(Nc3ccc(O)cc3)C(=O)c3ccccc32)cc1 | 95* | · | 97* | 100* | 74* | 9 | 83*
O=C(c1ccc(CS(=O)Cc2ccccc2Cl)o1)N1CCN(c2ccccn2)CC1 (stereo not drawn) | 6 | · | -33 | -85 | -9 | -8 | ·
COc1ccc(-c2c(-c3cc(OC)c(OC)c(OC)c3)noc2C)cn1 | 30 | 23 | -2 | 76* | 66* | -45 | 34
C/C(=N/NC(=O)c1ccc(C(C)(C)C)cc1)c1ccccn1 | 65* | 50 | 81 | 57 | 100* | -143 | 0
COc1ccc(Nc2nc(N3CCCC3)c3ccccc3n2)cc1 | 50 | -22 | 87* | 44 | 58* | -24 | 20
NC(=O)c1cccc(-c2ccnc3c2CC(C(=O)NCc2ccc(F)c(F)c2)O3)c1 (stereo not drawn) | · | 5 | 10 | · | · | · | ·
COc1cc(NC(=O)CN(C)S(=O)(=O)c2ccc(C)cc2)cc(OC)c1 | 8 | 2 | 5 | 14 | 2 | 3 | ·
COc1ccc2cc3cc(C(=O)N4CCCCC4C)oc3nc2c1 (stereo not drawn) | -97 | · | -67 | -32 | -156 | -234 | -125
NC(=O)C1CCN(C(c2ccccc2F)c2nnnn2Cc2ccco2)CC1 (stereo not drawn) | 2 | -25 | -10 | -11 | -13 | 18 | ·
SMILES | Gli-Sufu block | H9c2 TAG inh | Shn3 3UTR inh | aSyn 5UTR inh | Jurkat NFkB inh | 697 NFkB inh | Jurkat NFkB conf
CCCCc1ccc(N/C(N)=N/c2nc(C)cc(C)n2)cc1 | 50 | -2 | 71 | 41 | 75* | -40 | 30
CN1CCc2c(sc(NC(=O)c3ccco3)c2C(N)=O)C1 | -5 | -1 | -15 | -8 | 9 | -37 | ·
CCc1ccc(-c2cc(C(=O)N/N=C/c3c[nH]c4ccccc34)[nH]n2)cc1 | -30 | 33 | -21 | -3 | 60* | -47 | -11
N=c1c2c(-c3ccccc3)c(-c3ccccc3)n(Cc3ccco3)c2ncn1CCCO | 19 | 23 | 7 | -30 | 56* | -16 | 19
CN(C)c1ccc(C2C=C(c3ccc(Cl)cc3OC(F)F)Nc3ncnn32)cc1 (stereo not drawn) | -7 | · | 5 | -4 | 61* | 2 | 15
COc1cc(OC)cc(C(=O)Nc2ccc(N3CCN(C(=O)c4cccs4)CC3)cc2)c1 | 6 | 0 | 4 | -180 | 64* | -63 | 20

High-throughput results from PubChem.
